Test results: ChEMBL document CHEMBL3433997, “St. Jude Leishmania screening dataset” (2016)

target: Solute carrier family 2, facilitated glucose transporter member 1 (Homo sapiens) (UniProt P11166); assay: ST_JUDE_LEISH: Cytotoxicity at 2uM final concentration against transgenic Leishmania Mexicana promastigotes LmGLUT1 that are glucose transport deficient and complemented with the human glucose transporter GLUT1. Activity is measured by DNA content using SYBR green in vitro; assay type: functional
Sequence (P11166 whole entry): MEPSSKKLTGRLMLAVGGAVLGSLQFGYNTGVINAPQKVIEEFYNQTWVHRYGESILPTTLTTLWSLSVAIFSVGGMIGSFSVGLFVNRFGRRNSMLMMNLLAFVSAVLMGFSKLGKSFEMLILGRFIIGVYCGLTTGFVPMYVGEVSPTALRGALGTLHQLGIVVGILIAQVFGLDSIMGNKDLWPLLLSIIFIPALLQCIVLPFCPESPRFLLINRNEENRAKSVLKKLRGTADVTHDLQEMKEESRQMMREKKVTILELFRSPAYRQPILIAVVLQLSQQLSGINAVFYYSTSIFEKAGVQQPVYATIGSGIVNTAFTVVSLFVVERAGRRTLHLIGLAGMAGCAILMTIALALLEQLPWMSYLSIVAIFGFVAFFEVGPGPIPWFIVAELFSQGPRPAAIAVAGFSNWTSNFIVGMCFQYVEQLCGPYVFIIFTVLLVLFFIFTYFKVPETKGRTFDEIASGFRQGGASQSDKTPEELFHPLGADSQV

Q: With Cc1cc(=O)[nH]c(-n2nc(C)cc2NC(=O)CC(c2ccccc2)c2ccccc2)n1 as the molecule, how does the inhibition read?
A: 14.8%

Q: Which inhibition does the source give for Cc1ccccc1Nc1nc(NCCc2ccccc2)nc2ccccc12 here?
A: 49.2%

Q: How did the inhibition turn out when C=CCc1cc(SC)ccc1Oc1ccc(N)cc1 was run?
A: 1.84%

Q: How did the inhibition turn out when CN1CCC(Oc2ccc(CN3CC[C@H](NC(=O)c4ccc(Cl)c(Cl)c4)C3)c3ccccc23)C1 (stereo partly specified) was run?
A: 2.7%

Q: Which inhibition does the source give for COc1c(CN2CCOCC2)cccc1-c1cc2c(-c3ccc(C(=O)O)c(C(C)C)c3)ccnc2[nH]1 here?
A: 4.23%

Q: Which inhibition does the source give for COc1ccc2ncc(F)c([C@@H](O)CN3CCC(NCc4cc5c(cn4)OCCO5)CC3)c2c1 here?
A: 2.51%

Q: Which inhibition does the source give for CCOC(=O)c1ccc(NC(=O)N[C@@H](Cc2ccccc2)C(=O)NC2CCN(Cc3ccc(O)c(OC)c3)C2)cc1 (stereo partly specified) here?
A: -2.58%

Q: Which inhibition does the source give for Brc1cc(Br)c2c(c1)C(NCCCNc1nc3ncccc3[nH]1)CCN2 (stereo unspecified) here?
A: 68%

Q: How did the inhibition turn out when Cc1cc(Nc2ccc(Cl)c(Cl)c2)n2nc(C)nc2n1 was run?
A: -1.71%

Q: With Cc1[nH]c(C)c(Cc2ccc(Oc3ccc(OC(F)(F)F)cc3)cc2)c(=O)c1Br as the molecule, how does the inhibition read?
A: -0.67%

Q: For O=C(Nc1cccc(CN2CCCN(Cc3ccc(O)cc3)CC2)c1)c1cc2ccccc2o1, which inhibition is on record?
A: -0.45%

Q: With Oc1ccc(CCCc2cc(Oc3c(I)cc(CCc4ncc[nH]4)cc3I)ccc2O)cc1 as the molecule, how does the inhibition read?
A: 1.08%

Q: For COCCn1c(-c2nc(-c3ccc(F)cc3)cnc2N)nc2ccccc21, which inhibition is on record?
A: 0.54%

Q: CC(C)(C)CCN1CCC(CNC(=O)c2cc(-c3cccc(C(F)(F)F)c3)cs2)C1 (stereo unspecified) was tested. Which inhibition did it give?
A: 3.1%

Q: For Cc1cc(N[C@@H](Cc2ccccc2)C(=O)NC2CCCC2)nc(Nc2ccccc2)n1, which inhibition is on record?
A: 7.17%

Q: CCNc1cc(C(=O)N[C@@H](Cc2ccccc2)[C@H](O)CNCc2ccc3c(c2)OCCO3)cc(N2CCCCS2(=O)=O)c1 was tested. Which inhibition did it give?
A: 0.98%
